Pf growth 96h – inhibits malaria parasite growth, 96 h. P. falciparum luciferase reporter growth, 96 h. Potency, µM (titrated, usually from 28.7 µM), usual class: inhibitors. 6.9% of 320,000 active
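Infected RBCs, 2% Hct / 0.05% parasitemia final; luciferase-reporter P. falciparum; cpd 96 h, 37 C, 5% CO2; luciferase detection reagent; luminescence.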
SARS PLP yeast – SARS-CoV PLP inhibition in yeast. S. cerevisiae expressing SARS-CoV PLpro, growth rescue. Potency, µM (titrated, usually from 32.9 µM), actives largely listed as activators. 0.19% of 330,000 active. AID 485353; calls by dose curve; further: nearly all actives have a fitted effect of over 55% in size
Pf growth 48h – inhibits P. falciparum growth in the first generation, 48 h | Potency, µM (doses to about 28.7 µM), most hits filed as inhibitors | P. falciparum luciferase growth in erythrocytes, 48 h | 5.9% of 310,000 active
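In quantitative HTS format, infected erythrocytes bearing luciferase-reporter parasites were treated for a single generation at 37 C. Luminescence after adding detection reagent served as the growth measure.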
HCMV inh – blocks human cytomegalovirus replication; 4.5% of 410,000 active; HFF cells, HCMV-luciferase reporter, 72 h; hits give low values; activity change, negative = inhibition, % at 57.5 µM; in the data active means activity change below about -60%; inconclusive means no clear call, values can overlap the other calls; inactive means above about -39%
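Luciferase read-out from HCMV-luciferase-infected HFFs (MOI 1 PFU/cell) 72 h post infection at 37C; compounds added after 16 h cell attachment; activity normalized between buffer-only basal and Salinomycin (10uM) inhibitor controls.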
HCV inhibitor – blocks hepatitis C virus; Huh7.5.1 HCVcc-Cre infection, luciferase reporter, 44 h; Potency, µM (doses to about 41.8 µM), usual class: inhibitors; 3.4% of 340,000 active; AID 651820
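HCVcc-Cre virus at an moi near 0.5 was added right after compound to cells cultured 4 h from seeding (1,000 cells/well). Luciferase activity was determined 44 h later, 15 min after substrate addition at RT.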
Sm TGR block – S. mansoni TGR enzyme inhibition | Potency, µM (highest dose often 114 µM), hits mostly inhibitors | purified TGR, DTNB reduction, TNB absorbance 405 nm | 3% of 360,000 active | Q962Y6; further: nearly all actives have a fitted effect of over 60% in size
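Kinetic colorimetric format: TGR-catalysed, NADPH-driven DTNB reduction monitored via TNB absorbance. Enzyme dispensed at 20 nM; compound exposure 15 min at room temperature before reaction start.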
Hits are given with their value; [ ] = another dose, or the depositor's remark. This is a sample that favours compounds with a hit; in the whole collection about 15% have one here. Unless noted, the call rests on the fitted dose curve; in most records, active means well fitted curve in the direction sought with a large enough effect; inconclusive means small, poorly fitted or top-dose-only effect, or another doubt; inactive means no such curve, though single readings can be large; an effect the other way counts as inactive or inconclusive.

Screening CCC(NC(=O)Cc1cccs1)c1ccccc1 (stereo not drawn) returned Pf growth 96h 5.86µM, SARS PLP yeast inactive, Pf growth 48h inactive, HCMV inh inactive, HCV inhibitor inactive and Sm TGR block inactive.
`CC(C)Cn1c(SCC(=O)N2CCN(S(=O)(=O)c3ccccc3)CC2)nc2ccccc21` gave SARS PLP yeast inactive, Pf growth 48h 3.3µM, HCMV inh -68, HCV inhibitor inconclusive and Sm TGR block inactive.
For CC(C)NC[C@H]1CCc2cc(CO)c([N+](=O)[O-])cc2N1 the results were Pf growth 96h inactive and Pf growth 48h inactive.
`COc1ccc2c(c1)oc(=O)c1ccccc12` gave Pf growth 96h inactive, SARS PLP yeast inactive, Pf growth 48h inactive, HCMV inh inactive, HCV inhibitor inconclusive and Sm TGR block inactive.
For O=C(C[n+]1ccc2ccccc2c1)c1ccccc1 the results were Pf growth 96h 9.3µM, SARS PLP yeast inactive, Pf growth 48h inconclusive, HCMV inh inactive, HCV inhibitor inactive and Sm TGR block inactive.
O=C(c1ccccc1)N1CCN(c2ncnc3c(-c4ccccc4)nsc23)CC1 was read as Pf growth 96h inactive, SARS PLP yeast inactive, Pf growth 48h inactive, HCMV inh inactive, HCV inhibitor inactive and Sm TGR block inactive.
`CC(=O)NC1=C(Nc2ccc(N(C)C)cc2)C(=O)c2ccccc2C1=O` gave Pf growth 96h inconclusive, SARS PLP yeast inactive, Pf growth 48h inconclusive, HCMV inh -88, HCV inhibitor inconclusive and Sm TGR block inconclusive.
CC(=O)Nc1ccc(OS(=O)(=O)c2cc(Cl)ccc2C)cc1 was read as Pf growth 96h inactive, SARS PLP yeast inactive, Pf growth 48h inconclusive, HCMV inh inconclusive, HCV inhibitor inactive and Sm TGR block inactive.
`CCN(c1cc(C)cc(C)c1)S(=O)(=O)c1nnc(NC(=O)c2cccc(F)c2)s1` gave HCMV inh inconclusive and Sm TGR block inactive.
For COc1cccc(C(=O)/C=C/c2ccc(OCC#N)c(OC)c2)c1 the results were Pf growth 96h inconclusive, SARS PLP yeast inactive, Pf growth 48h inactive, HCMV inh -100.0, HCV inhibitor inconclusive and Sm TGR block inactive.
For c1ccc(OCCOc2ccccc2-c2nnco2)cc1 the results were Pf growth 96h 5.2µM, SARS PLP yeast inactive, Pf growth 48h inactive, HCMV inh inactive, HCV inhibitor inactive and Sm TGR block inactive.
`Cn1c(-c2ccccc2)c(/C=N/NC(=O)c2cccnc2)c2ccccc21` gave Pf growth 96h inconclusive, SARS PLP yeast inactive, Pf growth 48h inactive, HCMV inh inconclusive, HCV inhibitor inconclusive and Sm TGR block inconclusive.
For O=C(Nc1ccc(F)c(Cl)c1)c1csc([C@H]2C[C@H](O)[C@@H](CO)O2)n1 the results were HCMV inh inactive.
Screening COCCC(=O)N1CCCC(C(=O)c2ccc(C(F)(F)F)cc2)C1 (stereo not drawn) returned Pf growth 96h 13µM, SARS PLP yeast inactive, Pf growth 48h inactive, HCMV inh inactive, HCV inhibitor inactive and Sm TGR block inactive.
Screening COc1ccc(-c2noc(-c3ccccc3C(=O)NCc3ccco3)n2)cc1OC returned Pf growth 96h inactive, SARS PLP yeast inactive, Pf growth 48h inactive, HCMV inh inactive, HCV inhibitor 5.6µM and Sm TGR block inconclusive.
`COc1cccc(CC(=O)OC(C)C(=O)Nc2ccc(Cl)cn2)c1` (stereo not drawn) gave Pf growth 96h inactive, SARS PLP yeast inactive, Pf growth 48h inconclusive, HCMV inh inactive, HCV inhibitor inactive and Sm TGR block inactive.
For COCCCNC(=O)c1cc(Sc2nnc(C)s2)nc2ccccc12 the results were Pf growth 96h inactive, SARS PLP yeast inactive, Pf growth 48h inactive, HCMV inh inactive, HCV inhibitor inactive and Sm TGR block inactive.
`Cc1ccc(F)c(NC(=O)/C(C#N)=C(\O)c2ccc(C(C)(C)C)cc2)c1` gave Pf growth 96h inactive, SARS PLP yeast inactive, Pf growth 48h inactive, HCMV inh -63, HCV inhibitor inactive and Sm TGR block inactive.
COc1ccc2[nH]cc(CCNC(=O)Cc3ccc(F)cc3)c2c1 was read as Pf growth 96h inconclusive, SARS PLP yeast inactive, Pf growth 48h inactive, HCMV inh inactive, HCV inhibitor inactive and Sm TGR block inactive.
COc1ccc(NS(=O)(=O)c2ccc(NC(=O)c3ccc(Br)cc3)cc2)nn1 was read as Pf growth 96h inactive, SARS PLP yeast inactive, Pf growth 48h inactive, HCMV inh inactive and HCV inhibitor inactive.
`Cc1cc(C)nc(N/N=C/C2=C(N3CCOCC3)C(=C\c3ccc(Cl)cc3)/CC2)n1` gave Pf growth 96h inactive, SARS PLP yeast inactive, Pf growth 48h inconclusive, HCMV inh inactive, HCV inhibitor inconclusive and Sm TGR block 32µM.
Oc1ccc(CN2CCCCC2)c2cccnc12 was read as Pf growth 96h inactive, SARS PLP yeast inactive, Pf growth 48h inconclusive, HCMV inh -68.4, HCV inhibitor 6.31µM and Sm TGR block inactive.
For COc1cc(NS(=O)(=O)c2ccc(NC(=O)C(C)Oc3ccc(Cl)cc3Cl)cc2)nc(OC)n1 (stereo not drawn) the results were HCMV inh inactive and Sm TGR block inactive.
Screening C[C@]12C(=O)N(c3cccc(F)c3)C(=O)N1[C@@H]1c3ccccc3OC[C@@H]1[C@H]2c1ccccc1 returned Pf growth 96h 8.28µM, SARS PLP yeast inactive, Pf growth 48h inconclusive, HCMV inh -85.6, HCV inhibitor inconclusive and Sm TGR block inactive.
`CN(Cc1ccccc1NC(=O)c1ccc(S(=O)(=O)N(C)C)cc1)C1CCCCC1` gave Pf growth 96h inconclusive, SARS PLP yeast inactive, Pf growth 48h inconclusive and Sm TGR block inactive.
For CC(C)CN(CC(C)C)CC(O)COc1ccccc1Br (stereo not drawn) the results were Pf growth 96h 3.3µM, SARS PLP yeast inactive, Pf growth 48h inconclusive, HCMV inh -76, HCV inhibitor inactive and Sm TGR block inactive.
CCOC(=O)C1=NN(c2ccc(Cl)cc2)C(c2ccccc2)CC1=O (stereo not drawn) was read as Pf growth 96h inconclusive, SARS PLP yeast inactive, Pf growth 48h 9.3µM, HCMV inh inactive, HCV inhibitor inactive and Sm TGR block inactive.
O=C(COc1ccc2ccc(=O)oc2c1)NC1CCCC1 was read as Pf growth 96h inconclusive, SARS PLP yeast inactive, Pf growth 48h inactive, HCMV inh -62.3, HCV inhibitor inactive and Sm TGR block inactive.
